Results reported in PubChem BioAssay (Tox21).
Records with an inconclusive call do not appear. Calls of active or inactive are those of the source. Unless noted, the call rests on the fitted dose curve; in most records, active means well fitted curve in the direction sought with a large enough effect in the repeat runs; inconclusive means weak or mixed curves; inactive means no such curve, though single readings can be large; an effect the other way counts as inactive or inconclusive.

Assays:
[1] = qHTS assay to identify small molecule antagonists of the peroxisome proliferator-activated receptor gamma (PPARg) signaling pathway - cell viability counter screen (AID 743194); further: nearly all actives have a fitted effect of over 55% in size
In short: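 Viability was measured as CellTiter-Glo luminescence in GeneBLAzer PPARg UAS-bla HEK293H cells. These cells had been exposed 17 h at 37 C to compounds together with rosiglitazone at 50 nM final, with the beta-lactamase readout taken in the same wells.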

[2] = qHTS assay for small molecule agonists of the antioxidant response element (ARE) signaling pathway (AID 743202; active means well fitted activation curve with a large enough effect in the signal ratio in the repeat runs, not every such curve was filed as active; the % refers to the signal ratio; further: potency means the concentration at half of the fitted maximal effect)
In short: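 An ARE-responsive beta-lactamase gene stably integrated in HepG2 cells serves as reporter. After 5 h plating and 16 h compound incubation at 37 C, fluorescence of the B/G FRET substrate was measured.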

[3] = qHTS assay for small molecule agonists of the antioxidant response element (ARE) signaling pathway - cell viability counter screen (AID 743203; calls by dose curve; further: nearly all actives have a fitted effect of over 55% in size)
In short: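 Cells (ARE-bla HepG2, 2,000/well) receive DMSO-dissolved compounds after a 5 hrs rest. Plates incubate 16 hrs at 37C/5% CO2. CellTiter-Glo luminescence is then recorded after 30 min at room temperature.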

[4] = qHTS assay for small molecule activators of the heat shock response signaling pathway - cell viability counter screen (AID 743209); further: nearly all actives have a fitted effect of over 50% in size
In short: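 Quantitative HTS format, Tox21 10K library. HeLa cells carrying an HSE-driven beta-lactamase reporter were treated 5 h at 37 C, then assessed for viability by CellTiter-Glo luminescence.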

[5] = qHTS assay to identify small molecule agonists of the peroxisome proliferator-activated receptor delta (PPARd) signaling pathway - cell viability counter screen (AID 743211); further: nearly all actives have a fitted effect of over 55% in size
In short: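 Viability was measured as CellTiter-Glo luminescence (30 min, room temperature) in the same wells as the beta-lactamase readout. GeneBLAzer PPARd UAS-bla HEK293H cells received compound after 5 h plating and were incubated 17 h at 37 C.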

[6] = qHTS assay to identify small molecule antagonists of the peroxisome proliferator-activated receptor delta (PPARd) signaling pathway - cell viability counter screen (AID 743213); further: nearly all actives have a fitted effect of over 50% in size
In short: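 HEK293H PPARd UAS-bla cells, 5 h pre-incubation, compound + L165041 300 nM final, 17 h 37 C; B/G FRET substrate 2 h RT; then CellTiter-Glo 30 min RT, luminescence.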

[7] = qHTS assay to identify small molecule agonists of the farnesoid-X-receptor (FXR) signaling pathway - cell viability counter screen (AID 743218); further: nearly all actives have a fitted effect of over 45% in size
In short: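 In GeneBLAzer FXR-UAS-bla HEK 293T cells, compounds act for 16 h at 37 C. Cell viability is then scored in the reporter wells by CellTiter-Glo, 30 min at RT, luminescence.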

[8] = qHTS assay to identify small molecule antagonists of the farnesoid-X-receptor (FXR) signaling pathway - cell viability counter screen (AID 743221; active means well fitted cell-killing curve with a large enough effect in the repeat runs, not every such curve was filed as active; further: nearly all actives have a fitted effect of over 50% in size)
In short: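 Cytotoxicity counter screen run in the FXR-bla reporter wells: HEK 293T cells exposed to compound with 50 uM (final) chenodeoxycholic acid for 16 h, 37 C, then viability measured by CellTiter-Glo luminescence after 30 min, room temperature.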

[9] = molecular target: Vitamin D3 receptor (Homo sapiens) (UniProt P11473); assay: qHTS assay to identify small molecule antagonists of the vitamin D receptor (VDR) signaling pathway (AID 743223; active means well fitted inhibition curve with a large enough effect in the signal ratio in the repeat runs, not every such curve was filed as active; the % refers to the signal ratio)
In short: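 Antagonist mode: compound added to VDR-bla cells alongside agonist 1alpha,25-dihydroxyvitamin D3 (3 nM final), incubation 16 h at 37C. Read-out is LiveBLAzer FRET fluorescence, 2 h at room temperature.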

[10] = qHTS assay to identify small molecule agonists of the vitamin D receptor (VDR) signaling pathway - cell viability counter screen (AID 743224); further: series mostly up to about 63 µM; nearly all actives have a fitted effect of over 50% in size
In short: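 VDR-bla cell line, quantitative HTS format; 16 h compound incubation (37C, 5% CO2); ATP-based CellTiter-Glo luminescence measured in the reporter assay wells.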

[11] = molecular target: Peroxisome proliferator-activated receptor gamma (Homo sapiens) (UniProt P37231); assay: qHTS assay to identify small molecule agonists of the peroxisome proliferator-activated receptor gamma (PPARg) signaling pathway (AID 743094; active means well fitted activation curve with a large enough effect in the signal ratio in the repeat runs, not every such curve was filed as active; the % refers to the signal ratio)
In short: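 Stably transfected HEK293H cells (GeneBLAzer PPARg UAS-bla) were incubated with test substances for 17 h at 37C after a 5 h pre-incubation; beta-lactamase activity was then detected by FRET substrate fluorescence.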

[12] = qHTS assay for small molecule activators of the heat shock response signaling pathway (AID 743210; active means well fitted activation curve with a large enough effect in the signal ratio in the repeat runs, with a control signal flat, not every such curve was filed as active; the % refers to the signal ratio;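 further: HeLa cells with beta-lactamase reporter driven by heat shock elements; series mostly up to about 63 µM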)
In short: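 In HSE-bla HeLa cells, 5 h compound incubation (37 C) precedes addition of LiveBLAzer B/G substrate; after 2.5 h at room temperature, fluorescence intensity indicates reporter induction.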

[13] = molecular target: Peroxisome proliferator-activated receptor delta (Homo sapiens) (UniProt Q03181); assay: qHTS assay to identify small molecule agonists of the peroxisome proliferator-activated receptor delta (PPARd) signaling pathway (AID 743212; calls by dose curve)
In short: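 HEK293H UAS-bla reporter cells, human PPARd system; compounds delivered in DMSO after 5 h plating, then at 37 C. Beta-lactamase FRET read, 2 h RT substrate step.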

[14] = molecular target: Peroxisome proliferator-activated receptor delta (Homo sapiens) (UniProt Q03181); assay: qHTS assay to identify small molecule antagonists of the peroxisome proliferator-activated receptor delta (PPARd) signaling pathway (AID 743215; active means well fitted inhibition curve with a large enough effect in the signal ratio in the repeat runs, not every such curve was filed as active; the % refers to the signal ratio;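 further: cells stimulated with agonist L165041 at 300 nM final during compound exposure; series mostly up to about 62 µM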)
In short: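 Antagonist-mode beta-lactamase reporter screen: HEK293H cells with UAS-bla under PPARd control, stimulated by 300 nM L165041 (final) alongside test compound for 17 h at 37 C, then FRET fluorescence after 2 h substrate incubation.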

[15] = molecular target: Vitamin D3 receptor (Homo sapiens) (UniProt P11473); assay: qHTS assay to identify small molecule agonists of the vitamin D receptor (VDR) signaling pathway (AID 743222; calls by dose curve)
In short: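 Agonist activity measured in VDR-bla reporter cells. Exposure 16 h, 37C, 5% CO2; detection by B/G FRET substrate, 2 h RT.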

[16] = qHTS assay to identify small molecule that activate the aryl hydrocarbon receptor (AhR) signaling pathway - cell viability counter screen (AID 743086);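 further: HepG2 liver cells carrying the AhR DRE luciferase reporter; series mostly up to about 70 µM; nearly all actives have a fitted effect of over 45% in size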
In short: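 Cytotoxicity counter screen: CellTiter-Fluor signal (30 min, 37 C) in 4000 HepG2 cells/well carrying the DRE-luciferase reporter, following 24 h compound exposure at 37 C.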

[17] = molecular target: Peroxisome proliferator-activated receptor gamma (Homo sapiens) (UniProt P37231); assay: qHTS assay to identify small molecule antagonists of the peroxisome proliferator-activated receptor gamma (PPARg) signaling pathway (AID 743191; calls by dose curve; further: series mostly up to about 63 µM; nearly all actives have a fitted effect of over 30% in size)
In short: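 Beta-lactamase reporter under UAS control in HEK293H PPARg-bla cells; compound treatment 17 h at 37C. Read-out: fluorescence intensity after 1 h room-temperature incubation with LiveBLAzer B/G FRET substrate.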

[18] = molecular target: Bile acid receptor (Homo sapiens) (UniProt Q96RI1); assay: qHTS assay to identify small molecule antagonists of the farnesoid-X-receptor (FXR) signaling pathway (AID 743217; active means well fitted inhibition curve with a large enough effect in the signal ratio in the repeat runs, not every such curve was filed as active; the % refers to the signal ratio)
In short: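 Beta-lactamase reporter under UAS control in HEK 293T cells; compound exposure 16 h at 37 °C in the presence of chenodeoxycholic acid (50 uM final); signal from B/G FRET substrate after 2 h at room temperature.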

[19] = molecular target: Bile acid receptor (Homo sapiens) (UniProt Q96RI1); assay: qHTS assay to identify small molecule agonists of the farnesoid-X-receptor (FXR) signaling pathway (AID 743220; active means well fitted activation curve with a large enough effect in the signal ratio in the repeat runs, not every such curve was filed as active; the % refers to the signal ratio)
In short: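 Beta-lactamase reporter under UAS control in GeneBLAzer FXR HEK 293T cells (5000/well) measured with LiveBLAzer FRET substrate after 2 h at room temperature. Compound exposure lasted 16 h at 37C.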

Measured: Potency

Chain of Bile acid receptor (Homo sapiens) (Q96RI1 whole entry, looked up): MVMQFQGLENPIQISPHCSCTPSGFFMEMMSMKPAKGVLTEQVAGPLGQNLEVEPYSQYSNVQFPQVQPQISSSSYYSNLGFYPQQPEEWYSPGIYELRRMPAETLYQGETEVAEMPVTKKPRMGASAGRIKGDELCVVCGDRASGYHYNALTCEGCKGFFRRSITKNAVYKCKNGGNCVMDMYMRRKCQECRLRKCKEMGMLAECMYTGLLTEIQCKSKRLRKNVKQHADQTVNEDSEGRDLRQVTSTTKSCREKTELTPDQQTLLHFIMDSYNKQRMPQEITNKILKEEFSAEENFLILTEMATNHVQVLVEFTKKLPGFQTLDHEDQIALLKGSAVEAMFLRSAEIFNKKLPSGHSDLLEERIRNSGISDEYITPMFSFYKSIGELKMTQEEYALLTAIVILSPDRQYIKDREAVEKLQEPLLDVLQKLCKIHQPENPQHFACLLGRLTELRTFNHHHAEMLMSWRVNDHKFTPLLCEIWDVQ
Chain of Peroxisome proliferator-activated receptor gamma (Homo sapiens) (P37231 whole entry, looked up): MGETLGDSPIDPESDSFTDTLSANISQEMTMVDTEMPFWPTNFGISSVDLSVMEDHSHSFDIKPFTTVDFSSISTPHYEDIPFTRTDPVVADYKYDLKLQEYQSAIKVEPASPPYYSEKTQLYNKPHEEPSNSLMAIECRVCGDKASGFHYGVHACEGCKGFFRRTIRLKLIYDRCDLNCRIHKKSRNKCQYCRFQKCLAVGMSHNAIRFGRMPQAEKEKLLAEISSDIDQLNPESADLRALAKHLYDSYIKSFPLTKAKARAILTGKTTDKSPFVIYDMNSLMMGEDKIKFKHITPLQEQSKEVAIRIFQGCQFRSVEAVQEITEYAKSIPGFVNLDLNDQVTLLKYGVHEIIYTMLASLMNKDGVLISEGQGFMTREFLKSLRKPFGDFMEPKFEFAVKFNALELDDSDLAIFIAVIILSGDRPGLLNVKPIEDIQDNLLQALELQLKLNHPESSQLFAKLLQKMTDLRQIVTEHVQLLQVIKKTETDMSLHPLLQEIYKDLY
Chain of Vitamin D3 receptor (Homo sapiens) (P11473 whole entry, looked up): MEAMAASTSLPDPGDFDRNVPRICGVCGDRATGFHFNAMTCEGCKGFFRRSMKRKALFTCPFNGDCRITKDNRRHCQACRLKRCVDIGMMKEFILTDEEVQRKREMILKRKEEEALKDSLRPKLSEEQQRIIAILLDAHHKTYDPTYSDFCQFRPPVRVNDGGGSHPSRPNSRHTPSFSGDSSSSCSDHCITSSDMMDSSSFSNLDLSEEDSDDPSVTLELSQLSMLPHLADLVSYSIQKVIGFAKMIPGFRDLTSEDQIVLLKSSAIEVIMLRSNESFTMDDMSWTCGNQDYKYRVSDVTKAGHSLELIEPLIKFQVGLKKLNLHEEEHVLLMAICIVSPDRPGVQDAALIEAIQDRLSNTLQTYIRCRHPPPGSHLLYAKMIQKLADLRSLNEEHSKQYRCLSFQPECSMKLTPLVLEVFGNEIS
Chain of Peroxisome proliferator-activated receptor delta (Homo sapiens) (Q03181 whole entry, looked up): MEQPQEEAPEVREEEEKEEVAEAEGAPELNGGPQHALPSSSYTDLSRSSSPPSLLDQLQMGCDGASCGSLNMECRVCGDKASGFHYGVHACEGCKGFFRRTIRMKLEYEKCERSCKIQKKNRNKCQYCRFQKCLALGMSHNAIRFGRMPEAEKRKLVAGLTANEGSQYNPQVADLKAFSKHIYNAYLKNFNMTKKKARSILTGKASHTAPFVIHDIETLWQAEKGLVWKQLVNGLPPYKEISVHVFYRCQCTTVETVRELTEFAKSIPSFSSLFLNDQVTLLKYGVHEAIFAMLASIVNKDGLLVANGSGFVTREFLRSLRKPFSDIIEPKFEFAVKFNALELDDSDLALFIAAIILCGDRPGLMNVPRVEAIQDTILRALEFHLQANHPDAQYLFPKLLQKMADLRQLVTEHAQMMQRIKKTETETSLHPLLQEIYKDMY

CCOC(=O)N1CCC(Nc2ccc(Cl)cc2N)CC1
active: [2] 7.5 µM
inactive: [1] | [3] | [4] | [5] | [6] | [7] | [8] | [9] | [10]

COC(=O)C1=C(C)NC(C)=C(C(=O)OC(C)(C)CN(C)CCC(c2ccccc2)c2ccccc2)C1c1cccc([N+](=O)[O-])c1 (configuration not stated)
not listed: [2] | [8] | [10] | [16] | [17] | [18] | [19]
inactive: all other assays above

CCN(CC)CC(=O)Nc1c(C)cccc1C(=O)OC
not listed: [7] | [8] | [11] | [16] | [17] | [18] | [19]
inactive: all other assays above

CCOC(=O)c1ccc(NC(=O)CN2CCCCC2)cc1
not listed: [2] | [6] | [7] | [11] | [17] | [18] | [19]
inactive: all other assays above

O=c1[nH]c2cc(C(F)(F)F)c(N3CCOCC3)cc2n(CP(=O)(O)O)c1=O
not listed: [6] | [9] | [11] | [15]
inactive: all other assays above

CCN(CC)c1cccc(O)c1
inactive: [16] | [1] | [3] | [12] | [5] | [6] | [14] | [7] | [10]

Nc1ccc(S(=O)(=O)NCc2ccccc2)cc1
not listed: [6] | [8] | [9] | [11]
inactive: all other assays above

CCOC(=O)Oc1ccc(CCNC(=O)[C@H](CCSC)NC(C)=O)cc1OC(=O)OCC
not listed: [4] | [9] | [11] | [15] | [16] | [18] | [19]
inactive: all other assays above
